From PubChem BioAssay (EPA / NIEHS)
Calls of active or inactive are those of the source. The calls were made as follows: active = hit-call score of the fitted dose curve at least 0.9, where 1 is the maximum; inactive = score below 0.9.

Key:
[1] = read-out: Urokinase-type plasminogen activator receptor (uPAR), PLAUR (gene 5329); assay: BSK_4H_uPAR: BioMAP Diversity Plus: 4H Assay for Urokinase-type plasminogen activator receptor (uPAR) Biomarker Activity (AID 2283030); details: primary human endothelial cells (HUVEC); actives raise or lower the signal
Method in brief: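 Primary human umbilical vein endothelial cells were exposed to chemical for 24 h before cell-surface uPAR was quantified by ELISA. Activity was fitted bidirectionally against the DMSO negative control baseline.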

[2] = read-out: Vascular endothelial growth factor receptor 2 (Homo sapiens) (UniProt P35968); assay: BSK_4H_VEGFRII: BioMAP Diversity Plus: 4H Assay for Vascular endothelial growth factor receptor 2 (VEGFR2) Biomarker Activity (AID 2283031); details: primary human endothelial cells (HUVEC); actives raise or lower the signal;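 as to AC50: cell-surface VEGFR2 protein level quantified by ELISA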
Method in brief: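 Primary human umbilical vein endothelial cells in the BioMAP 4H system were dosed with test chemical, and 24 h later VEGFRII was measured by ELISA. Activity was fitted bidirectionally against DMSO as negative control and baseline.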

[3] = read-out: Human Leukocyte Antigen - DR isotype (HLADR), HLA-DRA (gene 3122); assay: BSK_BE3C_HLADR: BioMAP Diversity Plus: BE3C Assay for Human Leukocyte Antigen - DR isotype (HLADR) Biomarker Activity (AID 2283032); details: primary human bronchial epithelial cells; actives raise or lower the signal
Method in brief: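 ELISA read-out of HLA-DR on human lung bronchial epithelial primary cells, measured 24 h post-dosing. Both increases and decreases were scored relative to DMSO vehicle.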

[4] = read-out: Vascular cell adhesion molecule 1 (VCAM1), VCAM1 (gene 7412); assay: BSK_4H_VCAM1: BioMAP Diversity Plus: 4H Assay for Vascular cell adhesion molecule 1 (VCAM1) Biomarker Activity (AID 2283033); details: primary human endothelial cells (HUVEC); actives raise or lower the signal
Method in brief: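 ELISA read-out of VCAM-1 on human umbilical vein endothelium 24 hours after chemical dosing; gain or loss of signal was fitted relative to DMSO, with sulforhodamine B staining of parallel cultures flagging overt cytotoxicity.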

[5] = read-out: Interferon-gamma inducible Protein 10 (IP10), CXCL10 (gene 3627); assay: BSK_BE3C_IP10: BioMAP Diversity Plus: BE3C Assay for Interferon-gamma inducible Protein 10 (IP10) Biomarker Activity (AID 2283034); details: primary human bronchial epithelial cells; actives raise or lower the signal
Method in brief: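 Chemical is dosed onto human lung bronchial epithelial primary cells, cultures are incubated 24 h, and IP-10 is then quantified by ELISA. Gain or loss of signal is fitted in both directions relative to DMSO.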

[6] = read-out: Monokine induced gamma interferon (MIG), CXCL9 (gene 4283); assay: BSK_BE3C_MIG: BioMAP Diversity Plus: BE3C Assay for Monokine induced gamma interferon (MIG) Biomarker Activity (AID 2283035); details: primary human bronchial epithelial cells; actives raise or lower the signal;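 also: MIG protein measured by ELISA in BE3C cultures after 24 h of dosing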
Method in brief: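 ELISA read-out of MIG in human lung bronchial epithelial primary cultures, 24 h post-dosing. Bidirectional curve fit vs DMSO baseline.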

[7] = read-out: Transforming growth factor beta 1 (TGFb1), TGFB1 (gene 7040); assay: BSK_BE3C_TGFb1: BioMAP Diversity Plus: BE3C Assay for Transforming growth factor beta 1 (TGFb1) Biomarker Activity (AID 2283036;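 also: TGF-b1 protein level measured by ELISA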); details: primary human bronchial epithelial cells; actives raise or lower the signal
Method in brief: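 Primary human lung bronchial epithelial cells; compound exposure 24 h; TGF-b1 by ELISA; bidirectional fit, DMSO baseline. Parallel SRB total-protein staining for cytotoxicity.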

[8] = read-out: Plasminogen activator inhibitor-1 (PAI1), SERPINE1 (gene 5054); assay: BSK_BE3C_PAI1: BioMAP Diversity Plus: BE3C Assay for Plasminogen activator inhibitor-1 (PAI1) Biomarker Activity (AID 2283037); details: primary human bronchial epithelial cells; actives raise or lower the signal
Method in brief: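 Primary human lung bronchial epithelial cells; chemical dosing; 24 h; PAI-1 measured by ELISA; bidirectional fit referenced to DMSO as negative control.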

[9] = read-out: urokinase plasminogen activator (uPA), PLAU (gene 5328); assay: BSK_BE3C_uPA: BioMAP Diversity Plus: BE3C Assay for urokinase plasminogen activator (uPA) Biomarker Activity (AID 2283038); details: primary human bronchial epithelial cells; actives raise or lower the signal;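 also: uPA protein level quantified by ELISA in cell cultures; uPA read one day after compound addition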
Method in brief: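 Human primary bronchial epithelial cells were exposed to chemical for 24 h, then uPA levels were measured by ELISA. Responses were fitted bidirectionally against DMSO as negative control and baseline. Parallel SRB staining of total protein gauged overt cytotoxicity.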

[10] = read-out: Urokinase-type plasminogen activator receptor (uPAR), PLAUR (gene 5329); assay: BSK_BE3C_uPAR: BioMAP Diversity Plus: BE3C Assay for Urokinase-type plasminogen activator receptor (uPAR) Biomarker Activity (AID 2283039); details: primary human bronchial epithelial cells; actives raise or lower the signal;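 also: cells exposed to compound for one day before measurement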
Method in brief: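 Human bronchial epithelial primary cells; chemical exposure 24 h; uPAR by ELISA; bidirectional fit vs DMSO control.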

[11] = read-out: Interleukin-6 (IL6), IL6 (gene 3569); assay: BSK_CASM3C_IL6: BioMAP Diversity Plus: CASM3C Assay for Interleukin-6 (IL6) Biomarker Activity for (AID 2283040); details: primary human coronary artery smooth muscle cells; actives raise or lower the signal
[12] = read-out: Tissue plasminogen activator (tPA), PLAT (gene 5327); assay: BSK_BE3C_tPA: BioMAP Diversity Plus: BE3C Assay for Tissue plasminogen activator (tPA) Biomarker Activity (AID 2283041); details: primary human bronchial epithelial cells; actives raise or lower the signal
Method in brief: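 Primary human lung bronchial epithelial cultures receive test chemical; after 24 h, tPA is quantified by ELISA, and gain or loss of signal is fitted bidirectionally relative to DMSO baseline.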

[13] = read-out: Interleukin-8 (IL8), CXCL8 (gene 3576); assay: BSK_CASM3C_IL8: BioMAP Diversity Plus: CASM3C Assay for Interleukin-8 (IL8) Biomarker Activity (AID 2283042); details: primary human coronary artery smooth muscle cells; actives raise or lower the signal;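 also: IL-8 protein level quantified by ELISA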
[14] = read-out: Human Leukocyte Antigen - DR isotype (HLADR), HLA-DRA (gene 3122); assay: BSK_CASM3C_HLADR: BioMAP Diversity Plus: CASM3C Assay for Human Leukocyte Antigen - DR isotype (HLADR) Biomarker Activity (AID 2283043); details: primary human coronary artery smooth muscle cells; actives raise or lower the signal;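 also: cell-surface HLA-DR protein level quantified by ELISA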
[15] = read-out: Macrophage colony-stimulating factor (MCSF), CSF1 (gene 1435); assay: BSK_CASM3C_MCSF: BioMAP Diversity Plus: CASM3C Assay for Macrophage colony-stimulating factor (MCSF) Biomarker Activity (AID 2283044); details: primary human coronary artery smooth muscle cells; actives raise or lower the signal;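 also: M-CSF protein amount quantified by ELISA after 24 h exposure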
[16] = read-out: Low-density lipoprotein receptor (LDLR), LDLR (gene 3949); assay: BSK_CASM3C_LDLR: BioMAP Diversity Plus: CASM3C Assay for Low-density lipoprotein receptor (LDLR) Biomarker Activity (AID 2283045); details: primary human coronary artery smooth muscle cells; actives raise or lower the signal;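 also: LDLR protein level on the cell surface quantified by ELISA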
[17] = read-out: Monocyte Chemoattractant Protein-1 (MCP1), CCL2 (gene 6347); assay: BSK_CASM3C_MCP1: BioMAP Diversity Plus: CASM3C Assay for Monocyte Chemoattractant Protein-1 (MCP1) Biomarker Activity (AID 2283046); details: primary human coronary artery smooth muscle cells; actives raise or lower the signal;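 also: MCP-1 level quantified by ELISA 24 h after dosing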
[18] = BSK_CASM3C_Proliferation: Cell Proliferation Assessment in the BioMAP Diversity Plus: CASM3C Assay (AID 2283047); details: primary human coronary artery smooth muscle cells;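 also: sulforhodamine B total protein stain as relative cell number at 560 nm; sub-confluent cells exposed 48 h before staining; fitted both ways against DMSO so gain or loss of cell number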
[19] = read-out: Monokine induced gamma interferon (MIG), CXCL9 (gene 4283); assay: BSK_CASM3C_MIG: BioMAP Diversity Plus: CASM3C Assay for Monokine induced gamma interferon (MIG) Biomarker Activity (AID 2283048); details: primary human coronary artery smooth muscle cells; actives raise or lower the signal
[20] = read-out: serum amyloid A (SAA), SAA1 (gene 6288); assay: BSK_CASM3C_SAA: BioMAP Diversity Plus: CASM3C Assay for serum amyloid A (SAA) Biomarker Activity (AID 2283049); details: primary human coronary artery smooth muscle cells; actives raise or lower the signal;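 also: SAA protein level quantified by ELISA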

Measured: AC50

c1ccc2sc(SSN3CCOCC3)nc2c1
inactive: [2] | [3] | [6] | [7] | [8] | [9] | [10] | [16]
active: [1] 6.7 µM | [4] 6.28 µM | [5] 12.3 µM | [11] 12 µM | [12] 12.5 µM | [13] 20 µM | [14] 4.62 µM | [15] 6.94 µM | [17] 8.56 µM | [18] 2.19 µM | [19] 15.8 µM | [20] 5.46 µM

Nc1cccc(N)n1
inactive: all assays above

O=C1CCCCCCCCCCC1
not listed: [1]
inactive: all other assays above

CCNc1nc(NC(C)(C)C)nc(OC)n1
inactive: all assays above

CC/C=C\CCOC(=O)c1ccccc1O
active: [1] 21.1 µM | [2] 20 µM | [3] 20 µM | [4] 25.1 µM | [11] 3.97 µM | [12] 20 µM | [14] 32.9 µM | [15] 31.6 µM | [16] 14.4 µM | [17] 20 µM | [20] 20 µM
inactive: [5] | [6] | [7] | [8] | [9] | [10] | [13] | [18] | [19]

Cc1c(O)cccc1O
not listed: [1]
inactive: all other assays above

CC(C)c1cccc(C(C)C)c1N
active: [4] 32 µM
not listed: [1]
inactive: all other assays above

O=C(Oc1ccccc1)c1ccccc1C(=O)Oc1ccccc1
not listed: [1]
inactive: all other assays above

CCCCCCOC(=O)CCCCC(=O)OCCCCCC
not listed: [1]
inactive: all other assays above

CC1=CC=C(C(C)C)CC1
not listed: [1]
inactive: all other assays above

CC=C(C)C(C)=O
active: [5] 20 µM
not listed: [1]
inactive: all other assays above

CC1(C)CC(O)CC(C)(C)N1[O]
not listed: [1]
inactive: all other assays above

Nc1ccc(C(=O)O)cc1
not listed: [1]
inactive: all other assays above
